This note sets out measurements from PMC7862700, “An all-to-all approach to the identification of sequence-specific readers for epigenetic DNA modifications on cytosine”.

Common to all, as to assay: DAPPL (digital affinity profiling via proximity ligation, sequencing); 10 mM Tris-HCl pH 7.5, 50 mM NaCl, 1 mM DTT, 4% glycerol, room temperature, 30 min; GST-TFs on glutathione beads, 16-mer random dsDNA library, 0.1% formaldehyde crosslink after washing; high values mean tight binding
Conditions in all cases: protein: recombinant; tags: N-terminal GST; dsDNA, one strand shown

For one assay, the target named is T1, ELK1 (Homo sapiens, UniProt P19419 1-428).
T1 sequence: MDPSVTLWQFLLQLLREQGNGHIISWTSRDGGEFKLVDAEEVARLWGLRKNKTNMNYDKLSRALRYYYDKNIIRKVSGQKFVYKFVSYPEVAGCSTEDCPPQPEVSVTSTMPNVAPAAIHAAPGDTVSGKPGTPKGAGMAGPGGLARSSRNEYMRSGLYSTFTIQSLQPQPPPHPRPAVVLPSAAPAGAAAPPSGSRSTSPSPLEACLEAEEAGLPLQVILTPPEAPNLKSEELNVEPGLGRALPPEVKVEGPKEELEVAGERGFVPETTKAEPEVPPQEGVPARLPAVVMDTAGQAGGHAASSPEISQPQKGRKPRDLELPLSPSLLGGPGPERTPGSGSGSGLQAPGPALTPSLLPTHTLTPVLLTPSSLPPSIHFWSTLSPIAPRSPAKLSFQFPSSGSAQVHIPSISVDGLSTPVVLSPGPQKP
The method, boiled down:
(§1)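 GST fusions of human transcription factors were expressed in yeast and captured with glutathione beads. Once given DNA barcodes and pooled alongside a tag-only sample, they were incubated for 30 min at room temperature with 200 nmole of a random double-stranded 16-mer DNA library in Tris/NaCl/DTT/glycerol buffer, then washed, crosslinked (0.1% formaldehyde), proximity-ligated, PCR-amplified and sequenced on an Illumina NextSeq500. The binding signal of each hexamer is its read frequency for a factor divided by its frequency for the tag-only sample.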

Another assay has as its target T2, ERG (Homo sapiens, UniProt P11308 1-479).
T2 sequence: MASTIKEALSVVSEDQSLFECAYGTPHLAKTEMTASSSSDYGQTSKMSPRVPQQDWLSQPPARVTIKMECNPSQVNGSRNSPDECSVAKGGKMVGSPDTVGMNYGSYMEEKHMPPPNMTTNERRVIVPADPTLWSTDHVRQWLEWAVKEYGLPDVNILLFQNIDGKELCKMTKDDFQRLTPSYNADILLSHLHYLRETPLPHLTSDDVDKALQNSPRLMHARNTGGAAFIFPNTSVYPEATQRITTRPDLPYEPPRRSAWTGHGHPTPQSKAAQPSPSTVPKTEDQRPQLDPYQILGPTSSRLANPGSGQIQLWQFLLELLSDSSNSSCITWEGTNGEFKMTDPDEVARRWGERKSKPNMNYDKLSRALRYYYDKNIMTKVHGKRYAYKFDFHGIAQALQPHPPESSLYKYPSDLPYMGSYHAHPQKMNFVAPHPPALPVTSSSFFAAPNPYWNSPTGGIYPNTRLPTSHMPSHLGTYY
The gist of the method:
as §1

The target in a further assay is ELF1 (Homo sapiens, UniProt P32519 1-619). The method, boiled down:
as §1

In the next assay the target is T3, EHF (Homo sapiens, UniProt Q9NZC4 1-300).
T3 sequence: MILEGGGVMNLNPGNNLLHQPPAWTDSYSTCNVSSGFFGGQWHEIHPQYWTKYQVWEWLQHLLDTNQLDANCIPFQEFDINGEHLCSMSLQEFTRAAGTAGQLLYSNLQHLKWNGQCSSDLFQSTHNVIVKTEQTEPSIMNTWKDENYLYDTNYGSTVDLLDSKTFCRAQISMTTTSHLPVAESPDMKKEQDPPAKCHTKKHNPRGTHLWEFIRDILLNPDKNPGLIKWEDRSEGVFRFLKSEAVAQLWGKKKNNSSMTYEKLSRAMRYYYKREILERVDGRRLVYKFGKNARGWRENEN
The gist of the method:
as §1

The next assay deals with SPIB (Homo sapiens, UniProt Q01892 1-262). The gist of the method:
as §1

For a further assay, the target named is T4, FEV (Homo sapiens, UniProt Q99581 1-238).
T4 sequence: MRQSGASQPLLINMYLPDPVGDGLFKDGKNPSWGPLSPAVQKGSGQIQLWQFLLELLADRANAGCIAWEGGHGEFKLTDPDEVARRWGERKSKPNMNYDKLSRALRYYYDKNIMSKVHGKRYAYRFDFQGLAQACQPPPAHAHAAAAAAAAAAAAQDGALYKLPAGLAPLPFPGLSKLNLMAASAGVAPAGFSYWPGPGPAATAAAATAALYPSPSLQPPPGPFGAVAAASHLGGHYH
The gist of the method:
as §1

A further assay deals with ETV5 (Homo sapiens, UniProt P41161 1-510). The gist of the method:
as §1

In another assay the target is ELF4 (Homo sapiens, UniProt Q99607 1-663). The gist of the method: as §1
The target in a further assay is T5, ELK4 (Homo sapiens, UniProt P28324-2 1-405).
T5 sequence: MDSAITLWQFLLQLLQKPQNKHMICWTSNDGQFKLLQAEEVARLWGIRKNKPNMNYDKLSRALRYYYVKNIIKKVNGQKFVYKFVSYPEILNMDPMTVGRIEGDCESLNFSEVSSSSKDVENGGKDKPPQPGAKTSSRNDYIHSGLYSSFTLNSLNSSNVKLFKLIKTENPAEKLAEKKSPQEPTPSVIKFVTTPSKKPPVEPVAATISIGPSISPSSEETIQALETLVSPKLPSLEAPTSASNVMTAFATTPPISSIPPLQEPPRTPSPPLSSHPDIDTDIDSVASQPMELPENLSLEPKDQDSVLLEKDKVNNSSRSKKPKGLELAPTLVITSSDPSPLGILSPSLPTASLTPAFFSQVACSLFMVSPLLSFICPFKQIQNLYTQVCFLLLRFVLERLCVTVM
The method, boiled down: as §1

In the next assay the target is T6, ETV2 (Homo sapiens, UniProt O00321 1-342).
T6 sequence: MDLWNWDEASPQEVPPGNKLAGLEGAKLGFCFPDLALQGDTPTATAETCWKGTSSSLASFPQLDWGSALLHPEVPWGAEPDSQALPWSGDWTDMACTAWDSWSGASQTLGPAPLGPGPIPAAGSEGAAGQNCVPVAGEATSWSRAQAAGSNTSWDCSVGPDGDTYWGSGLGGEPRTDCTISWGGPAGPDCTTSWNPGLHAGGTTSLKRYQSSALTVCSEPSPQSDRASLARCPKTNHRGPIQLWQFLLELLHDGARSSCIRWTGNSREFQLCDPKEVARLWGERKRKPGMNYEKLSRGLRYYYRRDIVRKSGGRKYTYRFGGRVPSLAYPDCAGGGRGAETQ
The gist of the method: as §1

The target of a further assay is T7, ELF3 (Homo sapiens, UniProt P78545 1-371).
T7 sequence: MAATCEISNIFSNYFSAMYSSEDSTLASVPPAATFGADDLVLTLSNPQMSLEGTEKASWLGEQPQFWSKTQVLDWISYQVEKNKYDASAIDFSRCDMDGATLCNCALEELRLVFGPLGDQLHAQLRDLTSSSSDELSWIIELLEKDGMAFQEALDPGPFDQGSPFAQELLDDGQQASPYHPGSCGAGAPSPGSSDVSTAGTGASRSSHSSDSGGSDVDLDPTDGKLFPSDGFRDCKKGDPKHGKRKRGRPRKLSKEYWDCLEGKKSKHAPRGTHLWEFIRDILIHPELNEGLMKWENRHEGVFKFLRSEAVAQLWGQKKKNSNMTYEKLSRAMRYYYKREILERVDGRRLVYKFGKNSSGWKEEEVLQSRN
The gist of the method:
as §1

A further assay addresses ETV1 (Homo sapiens, UniProt P50549 1-477). The method, boiled down:
as §1

In another assay the target is T8, ERF (Homo sapiens, UniProt P50548 1-548).
T8 sequence: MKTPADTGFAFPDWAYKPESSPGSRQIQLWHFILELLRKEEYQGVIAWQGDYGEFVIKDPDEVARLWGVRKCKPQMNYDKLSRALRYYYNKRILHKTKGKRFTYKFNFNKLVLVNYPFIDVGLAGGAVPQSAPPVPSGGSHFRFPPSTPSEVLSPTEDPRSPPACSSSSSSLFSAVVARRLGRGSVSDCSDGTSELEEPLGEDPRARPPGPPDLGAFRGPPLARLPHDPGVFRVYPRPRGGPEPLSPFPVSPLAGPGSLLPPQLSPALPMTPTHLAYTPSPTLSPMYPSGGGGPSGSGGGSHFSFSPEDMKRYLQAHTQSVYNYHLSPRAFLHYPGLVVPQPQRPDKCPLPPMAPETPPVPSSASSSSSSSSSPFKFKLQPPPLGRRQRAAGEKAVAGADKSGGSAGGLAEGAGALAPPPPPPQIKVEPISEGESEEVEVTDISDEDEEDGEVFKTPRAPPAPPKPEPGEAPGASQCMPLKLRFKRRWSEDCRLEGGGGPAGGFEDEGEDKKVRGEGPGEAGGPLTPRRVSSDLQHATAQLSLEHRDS
The gist of the method:
as §1

The target of another assay is T9, ETV3L (Homo sapiens, UniProt Q6ZN32 1-361).
T9 sequence: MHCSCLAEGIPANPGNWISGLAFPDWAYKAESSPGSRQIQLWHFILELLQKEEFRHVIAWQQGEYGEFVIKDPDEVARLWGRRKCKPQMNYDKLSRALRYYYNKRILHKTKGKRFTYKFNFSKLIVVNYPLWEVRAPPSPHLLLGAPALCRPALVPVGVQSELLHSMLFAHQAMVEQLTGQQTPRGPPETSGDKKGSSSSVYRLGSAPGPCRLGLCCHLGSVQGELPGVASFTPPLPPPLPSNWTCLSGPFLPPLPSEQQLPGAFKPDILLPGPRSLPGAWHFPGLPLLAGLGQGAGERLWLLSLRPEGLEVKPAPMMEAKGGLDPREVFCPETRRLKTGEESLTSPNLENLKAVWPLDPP
The gist of the method:
as §1

Another assay addresses T10, ETS2 (Homo sapiens, UniProt P15036 1-469).
T10 sequence: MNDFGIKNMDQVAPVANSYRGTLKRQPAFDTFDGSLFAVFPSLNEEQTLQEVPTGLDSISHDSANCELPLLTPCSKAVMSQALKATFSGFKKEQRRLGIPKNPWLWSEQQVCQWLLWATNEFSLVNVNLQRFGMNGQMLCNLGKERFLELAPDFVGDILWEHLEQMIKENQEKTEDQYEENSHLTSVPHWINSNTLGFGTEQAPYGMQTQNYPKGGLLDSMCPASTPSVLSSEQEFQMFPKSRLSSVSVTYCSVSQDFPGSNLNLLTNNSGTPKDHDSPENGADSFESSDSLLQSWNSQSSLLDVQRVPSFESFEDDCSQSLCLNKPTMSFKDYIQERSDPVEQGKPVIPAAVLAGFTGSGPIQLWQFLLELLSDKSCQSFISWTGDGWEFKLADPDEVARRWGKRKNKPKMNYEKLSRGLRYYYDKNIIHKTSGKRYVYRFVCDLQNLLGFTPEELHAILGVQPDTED
The method, boiled down: as §1

In the next assay the target is T11, SPDEF (Homo sapiens, UniProt O95238 1-335).
T11 sequence: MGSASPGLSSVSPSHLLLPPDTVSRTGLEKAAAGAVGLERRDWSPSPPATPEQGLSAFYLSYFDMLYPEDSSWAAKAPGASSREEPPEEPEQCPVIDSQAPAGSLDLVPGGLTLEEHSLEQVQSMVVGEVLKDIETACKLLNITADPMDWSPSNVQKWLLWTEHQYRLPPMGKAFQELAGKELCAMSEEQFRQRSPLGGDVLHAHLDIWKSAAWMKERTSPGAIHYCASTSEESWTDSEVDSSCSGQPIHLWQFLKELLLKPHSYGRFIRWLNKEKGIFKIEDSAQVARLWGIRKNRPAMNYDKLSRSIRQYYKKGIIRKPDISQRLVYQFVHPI
The gist of the method: as §1

The target in the next assay is T12, ETV3 (Homo sapiens, UniProt P41162-2 1-143).
T12 sequence: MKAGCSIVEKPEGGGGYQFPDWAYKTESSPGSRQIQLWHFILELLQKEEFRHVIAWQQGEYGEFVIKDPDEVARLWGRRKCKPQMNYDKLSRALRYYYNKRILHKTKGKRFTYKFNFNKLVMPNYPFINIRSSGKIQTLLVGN
The gist of the method: as §1

Another assay has as its target ETV6 (Homo sapiens, UniProt P41212 1-452). The method, boiled down: as §1

Chain of ETV5 (P41161 whole entry): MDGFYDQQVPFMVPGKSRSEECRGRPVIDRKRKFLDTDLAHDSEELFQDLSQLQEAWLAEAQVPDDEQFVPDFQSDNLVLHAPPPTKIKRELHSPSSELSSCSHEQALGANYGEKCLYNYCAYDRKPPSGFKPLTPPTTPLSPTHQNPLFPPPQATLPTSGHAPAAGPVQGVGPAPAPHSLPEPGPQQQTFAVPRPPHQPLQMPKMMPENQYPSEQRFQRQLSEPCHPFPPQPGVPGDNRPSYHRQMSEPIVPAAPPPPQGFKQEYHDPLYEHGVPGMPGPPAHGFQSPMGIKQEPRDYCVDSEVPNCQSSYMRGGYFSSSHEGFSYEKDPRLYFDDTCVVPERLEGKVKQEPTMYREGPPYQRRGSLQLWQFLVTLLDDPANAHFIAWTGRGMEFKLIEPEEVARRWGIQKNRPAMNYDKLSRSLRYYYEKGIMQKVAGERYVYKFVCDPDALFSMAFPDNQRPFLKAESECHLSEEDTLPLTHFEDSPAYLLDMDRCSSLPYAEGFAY
Chain of ELF4 (Q99607 whole entry): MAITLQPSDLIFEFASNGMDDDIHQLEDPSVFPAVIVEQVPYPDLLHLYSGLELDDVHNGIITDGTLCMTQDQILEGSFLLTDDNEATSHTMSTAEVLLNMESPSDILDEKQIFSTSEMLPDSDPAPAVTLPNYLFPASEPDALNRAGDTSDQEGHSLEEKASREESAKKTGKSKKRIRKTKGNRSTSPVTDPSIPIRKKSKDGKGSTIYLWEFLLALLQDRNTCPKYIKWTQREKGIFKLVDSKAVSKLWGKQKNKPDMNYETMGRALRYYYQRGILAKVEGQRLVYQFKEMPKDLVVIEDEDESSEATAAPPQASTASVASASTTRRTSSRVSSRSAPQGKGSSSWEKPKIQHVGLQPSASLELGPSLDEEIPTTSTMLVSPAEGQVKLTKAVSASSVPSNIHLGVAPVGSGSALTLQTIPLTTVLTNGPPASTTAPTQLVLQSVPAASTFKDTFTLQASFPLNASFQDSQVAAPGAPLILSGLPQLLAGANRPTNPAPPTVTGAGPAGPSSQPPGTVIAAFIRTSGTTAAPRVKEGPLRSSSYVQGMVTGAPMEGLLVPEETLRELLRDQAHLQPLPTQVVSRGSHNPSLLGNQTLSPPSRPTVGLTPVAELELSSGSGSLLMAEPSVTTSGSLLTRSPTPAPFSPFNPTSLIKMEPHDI
Chain of SPIB (Q01892 whole entry): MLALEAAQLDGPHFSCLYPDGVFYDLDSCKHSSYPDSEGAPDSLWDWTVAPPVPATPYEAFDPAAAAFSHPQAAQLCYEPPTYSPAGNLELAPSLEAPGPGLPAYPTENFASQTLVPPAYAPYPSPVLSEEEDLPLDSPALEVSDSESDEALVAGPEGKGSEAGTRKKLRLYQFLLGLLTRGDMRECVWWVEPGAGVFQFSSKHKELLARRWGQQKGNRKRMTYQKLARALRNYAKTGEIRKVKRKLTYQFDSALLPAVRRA
Chain of ELF1 (P32519 whole entry): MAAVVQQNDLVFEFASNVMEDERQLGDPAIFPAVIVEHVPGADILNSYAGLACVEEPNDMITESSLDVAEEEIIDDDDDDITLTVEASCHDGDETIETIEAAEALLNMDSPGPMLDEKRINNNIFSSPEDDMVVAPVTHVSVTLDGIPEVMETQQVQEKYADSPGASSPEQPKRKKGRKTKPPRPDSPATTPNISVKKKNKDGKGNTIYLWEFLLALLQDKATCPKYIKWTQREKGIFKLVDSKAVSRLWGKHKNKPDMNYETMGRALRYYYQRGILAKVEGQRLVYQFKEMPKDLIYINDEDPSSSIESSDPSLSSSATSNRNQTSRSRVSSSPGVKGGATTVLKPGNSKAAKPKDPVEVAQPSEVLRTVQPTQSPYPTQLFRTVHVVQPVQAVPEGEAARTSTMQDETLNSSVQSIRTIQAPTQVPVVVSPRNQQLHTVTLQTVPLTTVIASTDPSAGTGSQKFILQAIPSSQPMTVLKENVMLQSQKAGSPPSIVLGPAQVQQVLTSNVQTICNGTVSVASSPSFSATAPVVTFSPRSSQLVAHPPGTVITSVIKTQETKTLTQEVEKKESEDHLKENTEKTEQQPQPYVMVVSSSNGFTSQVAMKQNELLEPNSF
Chain of ETV1 (P50549 whole entry): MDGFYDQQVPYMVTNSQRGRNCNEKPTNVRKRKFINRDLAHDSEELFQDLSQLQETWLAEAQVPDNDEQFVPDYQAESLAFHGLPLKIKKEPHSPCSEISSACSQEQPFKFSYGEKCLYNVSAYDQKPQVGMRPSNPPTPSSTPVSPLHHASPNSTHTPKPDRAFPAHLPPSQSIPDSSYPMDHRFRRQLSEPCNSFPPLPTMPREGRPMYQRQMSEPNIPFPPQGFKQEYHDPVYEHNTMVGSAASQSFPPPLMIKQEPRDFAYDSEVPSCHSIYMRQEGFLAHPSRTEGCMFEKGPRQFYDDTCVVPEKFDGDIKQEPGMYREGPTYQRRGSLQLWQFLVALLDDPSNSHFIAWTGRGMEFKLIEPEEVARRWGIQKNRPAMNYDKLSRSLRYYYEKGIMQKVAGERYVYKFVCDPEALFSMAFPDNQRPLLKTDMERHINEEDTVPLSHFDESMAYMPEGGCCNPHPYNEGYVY
Chain of ETV6 (P41212 whole entry): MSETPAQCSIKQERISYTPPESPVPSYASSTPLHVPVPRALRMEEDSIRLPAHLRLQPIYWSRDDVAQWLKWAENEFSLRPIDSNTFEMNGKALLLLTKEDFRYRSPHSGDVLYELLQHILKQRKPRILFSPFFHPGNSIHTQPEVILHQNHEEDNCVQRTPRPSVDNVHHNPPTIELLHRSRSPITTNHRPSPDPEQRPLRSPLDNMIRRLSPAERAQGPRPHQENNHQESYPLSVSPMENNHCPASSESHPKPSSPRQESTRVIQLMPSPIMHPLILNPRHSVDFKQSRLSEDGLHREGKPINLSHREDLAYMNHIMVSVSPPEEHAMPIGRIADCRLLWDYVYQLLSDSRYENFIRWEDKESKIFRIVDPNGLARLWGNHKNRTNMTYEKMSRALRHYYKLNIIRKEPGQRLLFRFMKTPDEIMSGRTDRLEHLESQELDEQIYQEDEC

For the sequence CAAGTT, the binding signal was 1.06 fold enrichment (6-mer frequency, TF over GST control) with ELK1; 1.08 fold enrichment (6-mer frequency, TF over GST control) in the assay with ERG; 1.06 fold enrichment (6-mer frequency, TF over GST control) with ELF1; 1.02 fold enrichment (6-mer frequency, TF over GST control) with EHF; 1.1 fold enrichment (6-mer frequency, TF over GST control) in the assay with SPIB; 1.02 fold enrichment (6-mer frequency, TF over GST control) with FEV. Moreover, the binding signal in the assay with ETV5 is 1.08 fold enrichment (6-mer frequency, TF over GST control); with ELF4, 1.09 fold enrichment (6-mer frequency, TF over GST control); with ELK4 it was 1.08 fold enrichment (6-mer frequency, TF over GST control); with ETV2, 1.03 fold enrichment (6-mer frequency, TF over GST control); with ELF3 it was 1.06 fold enrichment (6-mer frequency, TF over GST control); with ETV1, 1.05 fold enrichment (6-mer frequency, TF over GST control). The binding signal with ERF was 1.2 fold enrichment (6-mer frequency, TF over GST control); with ETV3L, 1.1 fold enrichment (6-mer frequency, TF over GST control); in the assay with ETS2, 1.13 fold enrichment (6-mer frequency, TF over GST control); with SPDEF it was 1.02 fold enrichment (6-mer frequency, TF over GST control); with ETV3, 1.16 fold enrichment (6-mer frequency, TF over GST control); with ETV6 it was 1.09 fold enrichment (6-mer frequency, TF over GST control).
